{"source": "PubChem BioAssay AID463173", "about": "(ICCB-Longwood Screening Facility, Harvard Medical School, 2010)", "note": "The campaign covered roughly 52,000 compounds. About 4,300 (8.3%) were called active. Cut-off read from the data, not from the text of the source: active = survival mostly below about 52% (no sharp cut-off); inactive = mostly above about 56%. Only a selection was taken, and actives are over-represented in it overall.", "data": [{"test_system": "DeltatarO mutant", "experiment": "S. aureus survival, RN4220 and DeltatarO strains – OD600, teichoic acid synthesis inhibitors, primary screen (AID 463173)", "conditions": "S. aureus RN4220 wild type/DeltatarO growth, OD600, 18 h, stronger effect = lower value, screened at 18.75 µg/mL (by protocol)", "values": [{"smiles": "CCOc1ccccc1N1CC(c2nc3ccccc3n2CCCOc2ccccc2OC)CC1=O", "note": "(stereo not given)", "survival": "76% (inactive)"}, {"smiles": "CCOC(=O)c1ccc(CSc2nnc3cc(C)c4ccccc4n23)cc1", "survival": "95% (inactive)"}, {"smiles": "CCc1ccc(NC(=O)C(NS(=O)(=O)c2cccs2)C(C)C)cc1", "note": "(stereo not given)", "survival": "55% (active)"}, {"smiles": "CCOc1ccc(C2C(=O)N(C3CCCCC3)CC(=O)N2C2CCCC2)cc1OC", "note": "(stereo not given)", "survival": "71% (inactive)"}, {"smiles": "O=C(NC1CCCCC1)N1CCN(Cc2ccccc2)CC1", "survival": "69% (inactive)"}, {"smiles": "Cc1cccc(Cn2c(=O)n3nc(-c4ccccc4)nc3c3ccccc32)c1", "survival": "-16% (active)"}, {"smiles": "COc1ccccc1CNC(=O)CCC(=O)N1CC(C)Sc2ccccc21", "note": "(stereo not given)", "survival": "111% (inactive)"}, {"smiles": "Cc1cc2nc(-c3ccc(OCc4ccc(F)cc4)cc3)cc(C(F)(F)F)n2n1", "survival": "34% (active)"}, {"smiles": "N#Cc1c2c(c(-c3ccccc3)[nH]c1=S)CCCC2", "survival": "91% (inactive)"}, {"smiles": "CC(C)=CCc1c(O)cc(O)c2c1OC(c1ccccc1)CC2=O", "note": "(stereo not given)", "survival": "1% (active)"}, {"smiles": "Cc1ccccc1CNCc1c(C(=O)O)c(C)n(Cc2ccc(F)cc2Cl)c1C", "survival": "59% (inactive)"}, {"smiles": "Cc1nc(-c2ccc(C)c(N3CCN(C(=O)Nc4ccc(Br)cc4)CC3)c2)no1", "survival": "17% (active)"}, {"smiles": "COc1ccc(-c2cc(C(F)(F)F)nc(SCC(=O)N3CCCCC3)n2)cc1OC", "survival": "71% (inactive)"}, {"smiles": "Cc1ccc(CC(=O)Nc2c(C(=O)N3CCN(c4ccccc4F)CC3)oc3ccccc23)cc1", "survival": "74% (inactive)"}, {"smiles": "CC(=O)c1cccc(NC(=O)c2nc(-c3ccccc3)n(-c3cccc(C)c3)n2)c1", "survival": "64% (inactive)"}, {"smiles": "O=C(NCc1ccc(Cl)cc1)c1cc2ccccc2o1", "survival": "61% (active)"}, {"smiles": "COc1ccccc1-c1cc2nc(C)c(CCC(=O)Nc3ccc(Br)c(C)c3)c(C)n2n1", "survival": "67% (inactive)"}, {"smiles": "Cc1ccccc1-c1noc(-c2cccnc2NCc2ccco2)n1", "survival": "52% (inactive)"}, {"smiles": "O=C(NCCCN=C1NS(=O)(=O)c2ccccc21)c1ccncc1", "survival": "85% (inactive)"}, {"smiles": "CCOc1ccc(C(=O)Nc2cc(-c3nc4ccccc4s3)ccc2OC)cc1", "survival": "187% (inactive)"}, {"smiles": "CC(C)CCNC(=O)c1ccc2c(c1)nc1n2CCCCC1", "survival": "86% (inactive)"}, {"smiles": "COc1ccccc1CNC(=O)CCn1c(=O)c2ccccc2n(CC(=O)Nc2ccc(C)cc2Cl)c1=O", "survival": "77% (inactive)"}, {"smiles": "CCN(Cc1ccccc1)Cc1c(O)ccc2oc(C)c(C(=O)Nc3ccccc3C)c12", "survival": "29% (active)"}, {"smiles": "COc1ccc(Cn2ccn(Cc3cccc(C)c3)c(=O)c2=O)cc1", "survival": "109% (inactive)"}, {"smiles": "N#CCOc1nc(OCC#N)nc(OCC#N)n1", "survival": "1% (active)"}, {"smiles": "O=C(CCS(=O)(=O)c1cccc2nonc12)Nc1cccc(F)c1", "survival": "67% (inactive)"}, {"smiles": "Cn1nnnc1SCCCNCc1cc(Cl)ccc1OCc1ccccc1", "survival": "72% (inactive)"}, {"smiles": "CCOc1ccc(-c2cn(-c3ccc(OC)cc3)c(SCC(=O)Nc3ccccc3Cl)n2)cc1", "survival": "99% (inactive)"}, {"smiles": "CCOC(=O)c1cc(S(=O)(=O)Nc2ccccc2OCC)[nH]n1", "survival": "72% (inactive)"}, {"smiles": "COc1cc(C)ccc1OCCSc1nc2ccc(NC(=O)c3ccccc3F)cc2s1", "survival": "99% (inactive)"}, {"smiles": "CN(C)S(=O)(=O)c1ccc2c(c1)N(CC(=O)NCc1ccccc1)C(=O)C1CCCCN21", "note": "(stereo not given)", "survival": "67% (inactive)"}, {"smiles": "Cc1nc2c(-c3ccc(F)cc3)c(C)nn2c(C)c1CCC(=O)NCc1ccc(Cl)cc1", "survival": "96% (inactive)"}, {"smiles": "O=C(Nc1ccccc1)N(Cc1ccc(F)cc1)c1ccccn1", "survival": "56% (inactive)"}, {"smiles": "COc1ccc(CCNC(=O)c2ccc3nc(Cc4ccccc4)oc3c2)cc1OC", "survival": "99% (inactive)"}, {"smiles": "CCOC(=O)c1c(C)[nH]c(C)c1S(=O)(=O)NCC(=O)N1CCN(c2ccccc2F)CC1", "survival": "76% (inactive)"}, {"smiles": "O=C(Nc1c(C(=O)N2CCN(c3ccc(F)cc3)CC2)oc2ccccc12)c1c(F)cccc1F", "survival": "95% (inactive)"}, {"smiles": "COc1ccccc1NC(=O)Cn1c(=O)n(CC(=O)NCc2ccccc2Cl)c(=O)c2sccc21", "survival": "172% (inactive)"}, {"smiles": "COC(=O)C1=C(c2ccccc2)c2ccccc2S(=O)(=O)N1CC(=O)Nc1ccccc1Cl", "survival": "37% (inactive)"}, {"smiles": "Cc1cccc(C)c1OCc1cc(=O)n2c(-c3ccccc3)csc2n1", "survival": "19% (active)"}, {"smiles": "O=C1Nc2ccccc2Oc2cc(Oc3ccccc3)ccc21", "survival": "33% (active)"}, {"smiles": "O=C(CCc1ccccc1)NCc1ccco1", "survival": "88% (inactive)"}, {"smiles": "CCC1CCCCN1C(=O)Cn1c(=O)n(CCCCCC(=O)NCc2ccccc2)c(=O)c2sccc21", "note": "(stereo not given)", "survival": "69% (inactive)"}, {"smiles": "COc1cc(CN(C(=O)c2ccccc2F)C2CCS(=O)(=O)C2)cc(OC)c1OC", "note": "(stereo not given)", "survival": "46% (inactive)"}, {"smiles": "COc1cc2ccccc2cc1C(=O)Nc1cccc(-c2nc3cc(C)c(C)cc3o2)c1", "survival": "41% (active)"}, {"smiles": "CCOc1ccccc1NC(=O)N1c2ccccc2Sc2ccccc21", "survival": "55% (inactive)"}, {"smiles": "COc1ccc(CNC(=O)c2oc3c(c2C)-c2nn(Cc4ccccc4Cl)cc2CC3)cc1", "survival": "89% (inactive)"}, {"smiles": "COc1ccc(-c2c(C)nn3c(C(F)(F)F)cc(-c4ccccc4)nc23)cc1OC", "survival": "57% (inactive)"}, {"smiles": "O=C(CCSCc1cnn(-c2ccccc2)c1-n1cccc1)NCc1ccc(Cl)cc1", "survival": "63% (inactive)"}, {"smiles": "COc1ccc(CC(=O)NCc2nc3cccnc3n2Cc2ccccc2)cc1", "survival": "80% (inactive)"}, {"smiles": "CCC(=O)N1c2ccccc2CC1C(=O)NCCc1cc(OC)c(OC)c(OC)c1", "note": "(stereo not given)", "survival": "129% (inactive)"}, {"smiles": "O=C(NCCc1ccccc1)c1cc(-c2cccc(Cl)c2)on1", "survival": "76% (inactive)"}, {"smiles": "CCN(CC)C(=O)c1sc2c(c1C)c(=O)n(-c1ccc(Cl)c(Cl)c1)c(=O)n2Cc1ccccc1C#N", "survival": "83% (inactive)"}, {"smiles": "Cc1ccc(CSc2oc(-c3ccco3)nc2S(=O)(=O)c2ccc(C)cc2)cc1", "survival": "62% (inactive)"}, {"smiles": "CCOC(=O)CC(NC(=O)Cn1nnc(-c2ccc(C(F)(F)F)cc2)n1)c1ccccc1Cl", "note": "(stereo not given)", "survival": "73% (inactive)"}, {"smiles": "Cc1ccc(CNC(=O)c2cc3sccc3n2Cc2ccc(F)cc2)cc1", "survival": "83% (inactive)"}, {"smiles": "CCS(=O)(=O)c1cccc(C(=O)Nc2ccc(-c3nc4ccccc4s3)c(O)c2)c1", "survival": "85% (inactive)"}, {"smiles": "Cc1cccn2c(Nc3ccccc3)c(-c3ccc(N4CCOCC4)cc3)nc12", "survival": "113% (inactive)"}, {"smiles": "Cc1[nH]c2c(C)cccc2c1CCNC(=O)c1cc2ccccc2oc1=O", "survival": "86% (inactive)"}, {"smiles": "O=C1CN(C(=O)COc2ccccc2)C(c2ccc(F)cc2)c2cc(Br)ccc2N1", "note": "(stereo not given)", "survival": "33% (active)"}, {"smiles": "CC(C)(C)Nc1nc(OCC#N)nc(N2CCOCC2)n1", "survival": "113% (inactive)"}, {"smiles": "CCCc1cc(=O)oc2cc(C)c3c(C(C)(C)C)coc3c12", "survival": "88% (inactive)"}, {"smiles": "COc1cccc(CSc2nnc(-c3ccc(F)cc3)o2)c1", "survival": "90% (inactive)"}, {"smiles": "Cc1cccc(NC(=O)N2CCN(C(=O)c3nsc4ccccc34)CC2)c1C", "survival": "88% (inactive)"}, {"smiles": "Cc1ccc(OCc2nc(-c3ccc(C(=O)N4CCN(c5ccc(Cl)cc5)CC4)cc3)oc2C)cc1", "survival": "76% (inactive)"}, {"smiles": "CCOc1ccc(NC(=O)CSc2ncc3c(n2)-c2ccccc2N(C)S3(=O)=O)cc1", "survival": "75% (inactive)"}, {"smiles": "N#Cc1c(N)sc2c1CCCC2", "survival": "103% (inactive)"}, {"smiles": "Cc1ccccc1CCNC(=O)c1ccc2c(c1)nc1n2CCC(C)C1", "note": "(stereo not given)", "survival": "83% (inactive)"}, {"smiles": "CCCN1C(C(=O)c2ccccc2)=C(OC(=O)COc2ccccc2)c2ccccc2S1(=O)=O", "survival": "49% (inactive)"}, {"smiles": "Cc1ccnc(NCc2cccc3ccccc23)c1", "survival": "93% (inactive)"}, {"smiles": "COc1ccc(NC(=O)Cn2nnc(C(=O)Nc3ccc(F)c(Cl)c3)c2N)cc1OC", "survival": "37% (active)"}, {"smiles": "COc1ccc(CCNC(=O)c2ccc3c(c2)nc2n3CCOC2)cc1OC", "survival": "-2% (active)"}, {"smiles": "CCc1ccc(NC(=O)Cn2c(=O)n(CCCC(=O)NCc3ccc4c(c3)OCO4)c(=O)c3ccccc32)cc1", "survival": "93% (active)"}, {"smiles": "COc1ccccc1CNC(=O)Cn1nc(C)n2cccc2c1=O", "survival": "94% (inactive)"}, {"smiles": "COc1ccc(CCN2C(=O)N(c3ccc(F)cc3)C(=O)C2CC(=O)Nc2ccc(OC)cc2)cc1", "note": "(stereo not given)", "survival": "67% (inactive)"}, {"smiles": "CC(NC(=O)CN(c1ccc(Cl)cc1Cl)S(=O)(=O)c1ccccc1)c1ccccc1", "note": "(stereo not given)", "survival": "37% (active)"}, {"smiles": "CCOC(=O)c1[nH]c2ccccc2c1NC(=O)c1ccccc1OCC", "survival": "68% (inactive)"}, {"smiles": "CCN(c1ccc(C)cc1C)S(=O)(=O)c1nnc(NC(=O)CC(C)C)s1", "survival": "75% (inactive)"}, {"smiles": "COc1ccc(NC(=O)c2cc(C)nc3c2c(C)nn3-c2ccc(C)cc2)cc1OC", "survival": "94% (inactive)"}, {"smiles": "CC(C)N(C(=O)CSc1nnc(Cc2csc(Nc3ccccc3)n2)o1)C(C)C", "survival": "69% (inactive)"}, {"smiles": "COc1ccc(-c2cc(C(F)(F)F)nc(S(=O)(=O)CCCC(=O)Nc3ccccc3C(F)(F)F)n2)cc1OC", "survival": "70% (inactive)"}, {"smiles": "CCCC12CN3CC(C)(CN(C1)C3c1ccc(OCc3ccccc3)cc1)C2=O", "note": "(stereo not given)", "survival": "80% (inactive)"}, {"smiles": "CC(C)c1ccc(-c2noc(C3CCCN(C(=O)Cc4cccs4)C3)n2)cc1", "note": "(stereo not given)", "survival": "40% (active)"}, {"smiles": "Cc1ccc(-n2nnnc2CNC(=O)C(C)C)cc1C", "survival": "105% (inactive)"}, {"smiles": "CCc1ccc2[nH]c(=O)c(C(c3nnnn3C(C)(C)C)N3CCc4ccccc43)cc2c1", "note": "(stereo not given)", "survival": "96% (inactive)"}, {"smiles": "O=C(Nc1ccc(OC(F)(F)F)cc1)C1CCN(S(=O)(=O)c2cccs2)CC1", "survival": "21% (active)"}, {"smiles": "CC(C)c1ccc2oc(-c3ccc(NC(=O)c4cc5ccccc5o4)cc3)nc2c1", "survival": "48% (inactive)"}, {"smiles": "Cc1ccc(NC(=O)C(Cc2ccccc2)n2cccc2)cc1", "note": "(stereo not given)", "survival": "76% (inactive)"}, {"smiles": "CCc1ccccc1NC(=O)Cn1nc2c3cc(F)ccc3n(Cc3cccc(C)c3)cc-2c1=O", "survival": "84% (inactive)"}, {"smiles": "COc1ccc(OC)c(CCNC(=O)c2ccc3c(c2)c(C)c(C)n3Cc2ccccc2)c1", "survival": "79% (inactive)"}, {"smiles": "Cc1ccc(Cl)cc1N1CCN(C(=O)Cn2cnc3sc(C)c(S(=O)(=O)N4CCC(C)CC4)c3c2=O)CC1", "survival": "47% (active)"}, {"smiles": "CCc1ccc(C(=O)CSc2nc(-c3ccccc3)nc3c2CCCC3)cc1", "survival": "60% (inactive)"}, {"smiles": "O=C(Nc1ccccc1C(F)(F)F)N1CCC2(CC1)Oc1ccccc1C(=O)N2Cc1ccccc1F", "survival": "67% (inactive)"}, {"smiles": "COc1ccc(Br)cc1[C@@H]1Nc2ccc(C(=O)O)cc2[C@@H]2C=CC[C@@H]21", "survival": "36% (active)"}, {"smiles": "Cc1ccccc1Nc1c(-c2ccc(Cl)s2)nc2cccc(C)n12", "survival": "99% (inactive)"}, {"smiles": "Cn1c(=O)sc2cc(NS(=O)(=O)c3ccc(C(C)(C)C)cc3)ccc21", "survival": "92% (inactive)"}]}]}
